Experimental data taken from ChEMBL document CHEMBL4513137, “CO-ADD screening of University of Manchester (UK) compounds”.
Potency and affinity values are given separately.

Experiments:
Staphylococcus aureus = settings: Concentration 32 ug.mL-1; ASSAY_TEST Inhibition of Bacterial Growth; detection method Absorption (OD600); MEDIA CAMHB; plate type 384well; NBS; CORNING #3640; time 18 hr
Escherichia coli = settings: Concentration 32 ug.mL-1; ASSAY_TEST Inhibition of Bacterial Growth; detection method Absorption (OD600); MEDIA CAMHB; plate type 384well; NBS; CORNING #3640; time 18 hr

Row | Structure (SMILES) | Inhibition (Staphylococcus aureus) | Inhibition (Escherichia coli)
1 | O=[N+]([O-])c1ccc(-c2ccccc2Nc2ccccc2)cc1 | -5.74% | 3.34%
2 | O=[N+]([O-])c1ccc(-c2ccccc2N(Cc2ccccc2)c2ccccc2)cc1 | 20.79% | 4.24%
3 | O=[N+]([O-])c1ccc(-c2ccccc2Nc2ccccc2)cc1F | 18.96% | 3.69%
4 | Cc1ccccc1Nc1ccccc1-c1ccc([N+](=O)[O-])cc1 | 21.4% | -4.33%
5 | O=[N+]([O-])c1ccc(-c2ccccc2Nc2ccccc2)cc1C(F)(F)F | 23.3% | 4.01%
6 | Clc1cc(Br)cc(Cl)c1-c1ccccc1Nc1ccccc1 | 22.27% | -3.79%
7 | CN(c1ccccc1)c1ccccc1-c1ccc([N+](=O)[O-])cc1 | 9.33% | -0.45%
8 | O=[N+]([O-])c1ccc(-c2cccc3c2[nH]c2ccccc23)cc1 | 21.52% | 3.84%
9 | Cc1cccc(C)c1Nc1ccccc1-c1ccccc1[N+](=O)[O-] | 57.09% | 4.01%
10 | COc1cccc(N(C)c2cccc(OC)c2-c2ccc([N+](=O)[O-])cc2C)c1 | 23.07% | 1.91%
11 | CC[C@@H](Nc1ccccc1-c1c(Cl)cc(Br)cc1Cl)c1ccccc1 | 29.88% | 4.43%
12 | O=[N+]([O-])c1ccc(-c2c(Nc3ccccc3)ccc3ccccc23)cc1 | 8.24% | -0.39%
13 | COc1ccc(Nc2ccccc2-c2ccc([N+](=O)[O-])cc2)cc1 | 17.68% | -1.45%
14 | O=[N+]([O-])c1ccc(-c2ccccc2Nc2ccccc2Br)cc1 | 15.02% | -1.08%
15 | COc1cccc(Nc2ccccc2)c1-c1c(Cl)cc(Br)cc1Cl | 19.63% | 4.62%
16 | COc1cc([N+](=O)[O-])ccc1-c1c(Nc2ccccc2)cccc1OC | 27.31% | 7.58%
17 | c1ccc(Nc2ccccc2-c2ncccn2)cc1 | 6.34% | 1.3%
18 | N#Cc1ccc(-c2ccccc2Nc2ccccc2)cc1 | 12.74% | -6.88%
19 | Cc1cc([N+](=O)[O-])ccc1-c1ccccc1N(C)c1ccccc1 | -10.68% | 0.54%
20 | O=[N+]([O-])c1ccc(-c2c(Nc3ccccc3)cccc2-c2ccccc2)cc1 | 23.01% | -0.69%
21 | COc1cccc(Nc2ccccc2)c1-c1ccc([N+](=O)[O-])cc1 | 23.81% | 7.82%
22 | CC(=O)c1ccc(-c2ccccc2Nc2ccccc2)cc1 | 12.03% | 6.5%
23 | COc1cc([N+](=O)[O-])ccc1-c1ccccc1Nc1ccccc1 | 23.48% | -2.88%
24 | Cc1cc(C)c(Nc2ccccc2-c2ccc([N+](=O)[O-])cc2)c(C)c1 | -5.17% | 1.23%
25 | O=[N+]([O-])c1ccc2c3ccccc3n(-c3ccccc3)c2c1 | 11.65% | -9.21%
26 | O=[N+]([O-])c1ccc(-c2ccccc2Nc2ccccc2)c(Cl)c1 | 13.69% | -8.34%
27 | O=[N+]([O-])c1cc(Cl)c(-c2ccccc2Nc2ccccc2)c(Cl)c1 | 19.61% | -7.56%
